Consider 40 compounds from PubChem BioAssay (NCATS).

Values joined by “and” are separate entries in the source; they are usually repeats but may differ in a detail not shown here. Equal entries are not always repeated. Records with an inconclusive call do not appear. Active and inactive are the calls of the source. Calls follow the shape of the dose curve; as a rule, active = well fitted cell-killing curve with a large enough effect in the repeat runs; inconclusive = weak or mixed curves; inactive = flat fitted curve, though single readings scatter.
% is scaled to controls: 0 for no effect and ±100 for the full control effect.

A short description of this assay: qHTS assay for small molecule agonists of the antioxidant response element (ARE) signaling pathway measured by Nrf2-dependant transcriptional activity - cell viability counter screen (AID 720653). The conditions noted are these: ARE-bla HepG2 viability, CellTiter-Glo ATP luminescence, 16 h; max response: active compounds read low. The text has this: National Center for Advancing Translational Sciences [NCATS] NIH Chemical Genomics Center [NCGC] U.S. Environmental Protection Agency [EPA] National Institutes of Environmental Health Sciences [NIEHS] National Toxicology Program [NTP] Assay Overview: Oxidative stress has been implicated in the pathogenesis of a variety of diseases ranging from cancer to neurodegeneration. The antioxidant response element (ARE) signaling pathway plays an important role in the amelioration of oxidative stress. The CellSensor ARE-bla HepG2 cell line (Invitrogen) can be used for analyzing the Nrf2/antioxidant response signaling pathway. Nrf2 (NF-E2-related factor 2) and Nrf1 are transcription factors that bind to AREs and activate these genes. The CellSensor ARE-bla HepG2 cell line contains a beta-lactamase reporter gene under control of the Antioxidant Response Element (ARE) stably integrated into HepG2 cells. The activation of the report gene under culture conditions can be detected by fluorescence intensity. The cytotoxicity of the compounds against the ARE-bla HepG2 cell line was quantified by measuring the intracellular ATP content.
Assay Protocol Summary: ARE-bla HepG2 cells were dispensed at 2,000 cells/5 ul/well in 1536-well black wall/clear bottom plates using a Multidrop Combi (ThermoFisher Scientific, Waltham, MA) dispenser. After the assay plates were incubated at 37C/5% CO2 for 5 hrs, 23 nL of compounds dissolved in DMSO, positive controls or DMSO only was transferred to the assay plate by a pintool work station (Kalypsys, San Diego, CA). The plates were incubated at 37C/5% CO2 for 16 hrs. After 1 uL of LiveBLAzer B/G FRET substrate was added using a Flying Reagent Dispenser (FRD) (Aurora Discovery, San Diego, CA), the assay plates were incubated at room temperature for 2 hrs. The fluorescence intensity was measured by an Envision (PerkinElmer, Shelton, CT) plate reader. Cell viability using CellTiter Glo viability assay (Promega, Madison, WI) was also measured by adding 4 ul/well of CellTiter-Glo reagent into the same assay plate using a FRD. After 30 min incubation at room temperature, the luminescence intensity in the plates was measured using a ViewLux (PerkinElmer) plate reader.
Background: In qHTS, concentration-response curves come from the screen itself.
For `CC(Cl)(Cl)C(=O)OCCOc1cc(Cl)c(Cl)cc1Cl`, the max response is 2.91% (inactive).
Regarding `CC/C=C/CCCCCCCCCCOC(C)=O`, the max response was -0.636% (inactive).
For the compound `CCC(=O)OCCc1ccccc1`, the max response was 0.747% (inactive).
The same measure for `S=C([S-])NCCNC(=S)[S-].[Mn+2]`: -8.97% (inactive) and -21.3% (inactive).
The same measure for `CCCCCCCCCC(=O)OC`: -16.8% (inactive).
The same measure for `COC(=O)C(C)Oc1ccc(Oc2ncc(C(F)(F)F)cc2Cl)cc1` (stereo not given): -10.2% (inactive); for `CN(C)Cc1cc(CN(C)C)c(O)c(CN(C)C)c1`: -15.7% (inactive).
As to `CCCCCCCC(=O)OC`, the max response was 0.0694% (inactive).
As for `O=S(=O)(O)c1cc(S(=O)(=O)O)c2c(N=Nc3ccccc3)c(O)ccc2c1`, the max response is -9.68% (inactive).
As to `CC1=CC(=O)CC(C)(C)C1`, the max response is -10.2% (inactive).
Take `Cl[Si](Cl)(c1ccccc1)c1ccccc1`: the max response was -10.9% (inactive).
The same measure for `C#CCOC(=O)[C@@H](C)Oc1ccc(Oc2ncc(Cl)cc2F)cc1`: -3.32% (inactive); for `O=c1[nH]c(=O)c2[nH]cnc2[nH]1`: 0.287% (inactive).
The same measure for `CCCCCCCC/C=C\CCCCCCCCO`: -1.08% (inactive).
The same measure for `CCOC(=O)c1ccccc1C`: 0.0878% (inactive); for `CO[Si](CCCNCCN)(OC)OC`: 2.71% (inactive).
Take `O=C(O)CN(CCCN(CC(=O)O)CC(=O)O)CC(=O)O`: the max response is -7.74% (inactive).
The same measure for `C=CCCCCCCCCCCCC`: 1.55% (inactive); for `CCCCCCOCCOCCO`: -7.8% (inactive); for `CCCN(CCC)c1c([N+](=O)[O-])cc(C(F)(F)F)c(N)c1[N+](=O)[O-]`: -7.36% (inactive).
The same measure for `CCCCCCc1ccc(N)cc1`: -14.6% (inactive); for `CS(=O)(=O)c1ccc(Cl)cc1`: 0.283% (inactive); for `CCCCCCCC(=O)Oc1c(Br)cc(C#N)cc1Br`: 0.905% (inactive).
As for `CCOC(=O)C(C)Oc1ccc(Oc2cnc3cc(Cl)ccc3n2)cc1` (stereo not given), the max response was -11.5% (inactive).
On to `C=C(C)C(=O)OCC[N+](C)(C)C`, for which the max response is 1.93% (inactive).
`CC(C)(C)c1cc(C(C)(C)C)c(O)c(C(C)(C)C)c1`: the max response was 8.43% (inactive).
The same measure for `CCCCCCCCCc1ccccc1`: 4.47% (inactive); for `CCCCOC(=O)/C=C\C(=O)OCCCC`: 14% (inactive); for `c1ccc(B(c2ccccc2)c2ccccc2)cc1`: -1.71% (inactive).
Turning to `COc1ccc(OC)c(OC)c1`, the max response was 7.1% (inactive).
In the case of `O=C(O)CN(CCO)CCN(CC(=O)O)CC(=O)O`, the max response is -1.05% (inactive).
For `CCCCCCCC1CCC(=O)O1` (stereo not given), the max response was -3.73% (inactive).
The same measure for `O=[N+]([O-])C(CO)(CO)CO`: -10% (inactive); for `Cn1c(=O)[nH]c(=O)n(C2CCCCC2)c1=O`: -9.94% (inactive).
The same measure for `C=CC(=O)OCC(C)OCC(C)OCC(C)OC(=O)C=C` (stereo not given): -8.01% (inactive); for `CCCCN(CCCC)CCCC`: -5.72% (inactive); for `C=Cc1ccc(P(c2ccccc2)c2ccccc2)cc1`: -10.4% (inactive).
The same measure for `Nc1ccc(Nc2ccccc2)cc1`: 14.3% (inactive); for `CCC/C(=N\OCC)C1=C(O)CC(O)(CC(C)S(=O)(=O)CC)CC1=O` (stereo not given): -10.1% (inactive); for `CCCCCCCCCCO`: -7.77% (inactive) and 2.22% (inactive).
